From PubChem BioAssay (NCI)
About 83,000 compounds went through this panel and 20% of them were active in at least one assay; those are over-represented in the sample as a whole.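 Interpretation: 100, growth as untreated; towards 0, rising growth inhibition; 0, no net growth; 0 to -100, cell death. Compounds scoring below 10 were considered active.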 Unmarked numbers belong to inactive results. The source made the active and inactive calls.

Key:
Test in all cases: NCI-60 one-dose screen, 48 h (100 = growth as untreated, 0 = no growth, -100 = all killed)
Conditions in all cases: 10 µM unless noted
SK-MEL-2 melanoma = system: SK-MEL-2 melanoma
EKVX NSCLC = system: EKVX NSCLC
SN12C renal = system: SN12C renal
UO-31 renal = system: UO-31 renal
TK-10 renal = system: TK-10 renal
ACHN renal = system: ACHN renal
CAKI-1 renal = system: CAKI-1 renal
A498 renal = system: A498 renal
CCRF-CEM leukemia = system: CCRF-CEM leukemia
RPMI-8226 leukemia = system: RPMI-8226 leukemia
OVCAR-8 ovarian = system: OVCAR-8 ovarian
OVCAR-5 ovarian = system: OVCAR-5 ovarian
OVCAR-4 ovarian = system: OVCAR-4 ovarian
SK-OV-3 ovarian = system: SK-OV-3 ovarian
IGROV1 ovarian = system: IGROV1 ovarian
OVCAR-3 ovarian = system: OVCAR-3 ovarian
HS 578T breast = system: HS 578T breast
NCI/ADR-RES ovarian = system: NCI/ADR-RES ovarian
SR leukemia = system: SR leukemia
MOLT-4 leukemia = system: MOLT-4 leukemia

Q: What does the source list for O=C(NC(=S)N1CC=CCC1)c1ccccc1?
A: growth (SK-MEL-2 melanoma): 84.4%; growth (EKVX NSCLC): 111%; growth (SN12C renal): 88.4%; growth (UO-31 renal): 87%; growth (TK-10 renal): 94.5%; growth (ACHN renal): 94.3%; growth (CAKI-1 renal): 105%; growth (A498 renal): 93.1%; growth (CCRF-CEM leukemia): 121%; growth (RPMI-8226 leukemia): 104%; growth (OVCAR-8 ovarian): 100%; growth (OVCAR-5 ovarian): 97.4%; growth (OVCAR-4 ovarian): 116%; growth (SK-OV-3 ovarian): 107%; growth (IGROV1 ovarian): 122%; growth (OVCAR-3 ovarian): 115%; growth (HS 578T breast): 92.7%; growth (NCI/ADR-RES ovarian): 108%

Q: CCNC(=O)Oc1ccc[nH]c1=O was tested. Which growth (SK-MEL-2 melanoma) did it give?
A: Its growth is 107%.

Q: And the growth (EKVX NSCLC)?
A: Its growth is 103%.

Q: What about the growth (SN12C renal) of the same compound?
A: Its growth is 104%.

Q: What about the growth (UO-31 renal) of the same compound?
A: Its growth is 86.6%.

Q: What about the growth (TK-10 renal) of the same compound?
A: The growth was 110%.

Q: And the growth (ACHN renal)?
A: The growth was 100%.

Q: And the growth (CAKI-1 renal)?
A: The growth was 95.1%.

Q: And the growth (A498 renal)?
A: The growth was 116%.

Q: And the growth (CCRF-CEM leukemia)?
A: Its growth is 99%.

Q: What about the growth (SR leukemia) of the same compound?
A: Its growth is 76.4%.

Q: What about the growth (RPMI-8226 leukemia) of the same compound?
A: The growth was 93.4%.

Q: And the growth (OVCAR-8 ovarian)?
A: The growth was 25.9%.

Q: What about the growth (OVCAR-5 ovarian) of the same compound?
A: Its growth is 102%.

Q: And the growth (OVCAR-4 ovarian)?
A: Its growth is 98.3%.

Q: What about the growth (SK-OV-3 ovarian) of the same compound?
A: The growth was 103%.

Q: What about the growth (IGROV1 ovarian) of the same compound?
A: Its growth is 97.9%.

Q: And the growth (OVCAR-3 ovarian)?
A: Its growth is 112%.

Q: And the growth (HS 578T breast)?
A: Its growth is 95.2%.

Q: What about the growth (NCI/ADR-RES ovarian) of the same compound?
A: Its growth is 102%.

Q: What does the source list for CN1CCCN(C(c2ccccc2)c2ccc(Cl)cc2)CC1 (centres undefined)?
A: growth (SK-MEL-2 melanoma): 117%; growth (EKVX NSCLC): 94.8%; growth (SN12C renal): 101%; growth (UO-31 renal): 76.3%; growth (TK-10 renal): 78.3%; growth (ACHN renal): 98.7%; growth (CAKI-1 renal): 77.5%; growth (A498 renal): 56.1%; growth (CCRF-CEM leukemia): 103%; growth (MOLT-4 leukemia): 89.5%; growth (RPMI-8226 leukemia): 101%; growth (OVCAR-8 ovarian): 105%; growth (OVCAR-5 ovarian): 98.8%; growth (OVCAR-4 ovarian): 84.2%; growth (SK-OV-3 ovarian): 110%; growth (OVCAR-3 ovarian): 104%; growth (HS 578T breast): 86.3%; growth (NCI/ADR-RES ovarian): 94%

Q: CCCC1OC(c2ccco2)OCC1CC (centres undefined) was tested. Which growth (SK-MEL-2 melanoma) did it give?
A: The growth was 97.7%.

Q: What about the growth (EKVX NSCLC) of the same compound?
A: The growth was 96.4%.

Q: What about the growth (SN12C renal) of the same compound?
A: The growth was 98.4%.

Q: What about the growth (UO-31 renal) of the same compound?
A: The growth was 77.6%.

Q: And the growth (TK-10 renal)?
A: The growth was 97.1%.

Q: And the growth (ACHN renal)?
A: The growth was 105%.

Q: And the growth (CAKI-1 renal)?
A: The growth was 88.2%.

Q: And the growth (A498 renal)?
A: The growth was 94.6%.

Q: And the growth (CCRF-CEM leukemia)?
A: The growth was 93%.

Q: And the growth (SR leukemia)?
A: Its growth is 106%.

Q: What about the growth (RPMI-8226 leukemia) of the same compound?
A: The growth was 94.8%.

Q: And the growth (OVCAR-8 ovarian)?
A: The growth was 101%.

Q: And the growth (OVCAR-5 ovarian)?
A: The growth was 100%.

Q: And the growth (OVCAR-4 ovarian)?
A: Its growth is 115%.

Q: What about the growth (SK-OV-3 ovarian) of the same compound?
A: The growth was 113%.

Q: And the growth (OVCAR-3 ovarian)?
A: The growth was 109%.

Q: What about the growth (HS 578T breast) of the same compound?
A: The growth was 118%.

Q: What about the growth (NCI/ADR-RES ovarian) of the same compound?
A: Its growth is 107%.

Q: With CCOC(=O)/C(C#N)=C\c1c[nH]c2ccccc12 as the compound, how does the growth (SK-MEL-2 melanoma) read?
A: Its growth is 105%.

Q: What about the growth (EKVX NSCLC) of the same compound?
A: Its growth is 75.7%.

Q: What about the growth (SN12C renal) of the same compound?
A: The growth was 90.5%.

Q: What about the growth (UO-31 renal) of the same compound?
A: The growth was 69.6%.

Q: And the growth (TK-10 renal)?
A: Its growth is 221%.

Q: And the growth (ACHN renal)?
A: Its growth is 85.1%.

Q: What about the growth (CAKI-1 renal) of the same compound?
A: The growth was 30.8%.

Q: And the growth (A498 renal)?
A: Its growth is 153%.

Q: What about the growth (CCRF-CEM leukemia) of the same compound?
A: Its growth is 108%.

Q: What about the growth (MOLT-4 leukemia) of the same compound?
A: The growth was 81.6%.

Q: What about the growth (RPMI-8226 leukemia) of the same compound?
A: Its growth is 55.7%.

Q: And the growth (OVCAR-8 ovarian)?
A: The growth was 85%.

Q: And the growth (OVCAR-5 ovarian)?
A: Its growth is 111%.

Q: And the growth (OVCAR-4 ovarian)?
A: The growth was 86.8%.

Q: What about the growth (SK-OV-3 ovarian) of the same compound?
A: Its growth is 96.2%.

Q: And the growth (OVCAR-3 ovarian)?
A: Its growth is 103%.

Q: What about the growth (HS 578T breast) of the same compound?
A: The growth was 116%.

Q: What about the growth (NCI/ADR-RES ovarian) of the same compound?
A: Its growth is 88.5%.

Q: COc1ccc(C(=O)C(=O)c2ccccc2)cc1 was tested. Which growth (SK-MEL-2 melanoma) did it give?
A: Its growth is 110%.

Q: What about the growth (EKVX NSCLC) of the same compound?
A: The growth was 102%.

Q: What about the growth (SN12C renal) of the same compound?
A: Its growth is 98.7%.

Q: What about the growth (UO-31 renal) of the same compound?
A: Its growth is 95.3%.

Q: And the growth (TK-10 renal)?
A: The growth was 108%.

Q: And the growth (ACHN renal)?
A: The growth was 101%.

Q: And the growth (CAKI-1 renal)?
A: Its growth is 99.9%.

Q: And the growth (A498 renal)?
A: The growth was 97.5%.

Q: And the growth (CCRF-CEM leukemia)?
A: The growth was -54.2% (active).

Q: And the growth (SR leukemia)?
A: Its growth is 95.9%.

Q: What about the growth (RPMI-8226 leukemia) of the same compound?
A: Its growth is 103%.

Q: What about the growth (OVCAR-8 ovarian) of the same compound?
A: Its growth is 105%.

Q: And the growth (OVCAR-5 ovarian)?
A: The growth was 101%.

Q: What about the growth (OVCAR-4 ovarian) of the same compound?
A: The growth was 100%.

Q: What about the growth (SK-OV-3 ovarian) of the same compound?
A: Its growth is 103%.

Q: What about the growth (IGROV1 ovarian) of the same compound?
A: Its growth is 102%.

Q: And the growth (OVCAR-3 ovarian)?
A: Its growth is 108%.

Q: What about the growth (NCI/ADR-RES ovarian) of the same compound?
A: Its growth is 104%.

Q: For CC(=O)NC(CCC(=O)c1ccccc1)C(=O)O (centres undefined), which growth (SK-MEL-2 melanoma) is on record?
A: The growth was 104%.

Q: What about the growth (EKVX NSCLC) of the same compound?
A: Its growth is 99.2%.

Q: And the growth (SN12C renal)?
A: The growth was 98.5%.

Q: What about the growth (UO-31 renal) of the same compound?
A: The growth was 98.5%.

Q: What about the growth (TK-10 renal) of the same compound?
A: The growth was 93.8%.

Q: What about the growth (ACHN renal) of the same compound?
A: The growth was 108%.

Q: What about the growth (CAKI-1 renal) of the same compound?
A: Its growth is 102%.

Q: What about the growth (A498 renal) of the same compound?
A: Its growth is 99.4%.

Q: And the growth (CCRF-CEM leukemia)?
A: The growth was 103%.

Q: What about the growth (SR leukemia) of the same compound?
A: The growth was 16.6%.

Q: And the growth (RPMI-8226 leukemia)?
A: The growth was 91.4%.

Q: And the growth (OVCAR-8 ovarian)?
A: Its growth is 101%.

Q: What about the growth (OVCAR-5 ovarian) of the same compound?
A: Its growth is 98.3%.

Q: What about the growth (OVCAR-4 ovarian) of the same compound?
A: Its growth is 100%.

Q: And the growth (SK-OV-3 ovarian)?
A: Its growth is 87.5%.

Q: And the growth (IGROV1 ovarian)?
A: The growth was 104%.

Q: What about the growth (OVCAR-3 ovarian) of the same compound?
A: Its growth is 107%.

Q: And the growth (HS 578T breast)?
A: Its growth is 108%.

Q: What about the growth (NCI/ADR-RES ovarian) of the same compound?
A: Its growth is 106%.

Q: What does the source list for COc1ccc(Br)c(C=O)c1?
A: growth (SK-MEL-2 melanoma): 104%; growth (EKVX NSCLC): 83.2%; growth (SN12C renal): 63.9%; growth (UO-31 renal): 54.1%; growth (TK-10 renal): 83.7%; growth (ACHN renal): 88.9%; growth (CAKI-1 renal): 63.9%; growth (A498 renal): 93.4%; growth (CCRF-CEM leukemia): 2.55% (active); growth (SR leukemia): 8.35% (active); growth (RPMI-8226 leukemia): 22.2%; growth (OVCAR-8 ovarian): 69.1%; growth (OVCAR-5 ovarian): 93.1%; growth (OVCAR-4 ovarian): 88.5%; growth (SK-OV-3 ovarian): 103%; growth (IGROV1 ovarian): 92.3%; growth (OVCAR-3 ovarian): 74.2%; growth (NCI/ADR-RES ovarian): 51.6%

Q: CCN(CC)CCCC(C)NC(=S)N/N=C(\C)c1ccccn1 (centres undefined) was tested. Which growth (SK-MEL-2 melanoma) did it give?
A: The growth was 83.6%.

Q: What about the growth (EKVX NSCLC) of the same compound?
A: The growth was 47.7%.

Q: And the growth (SN12C renal)?
A: The growth was 35.9%.

Q: What about the growth (UO-31 renal) of the same compound?
A: Its growth is 14.8%.

Q: What about the growth (TK-10 renal) of the same compound?
A: Its growth is 48.4%.

Q: What about the growth (ACHN renal) of the same compound?
A: The growth was 31.4%.

Q: And the growth (CAKI-1 renal)?
A: The growth was 20.1%.

Q: And the growth (A498 renal)?
A: The growth was 72.1%.

Q: What about the growth (CCRF-CEM leukemia) of the same compound?
A: The growth was 29.8%.

Q: And the growth (MOLT-4 leukemia)?
A: Its growth is 9.05% (active).

Q: What about the growth (RPMI-8226 leukemia) of the same compound?
A: Its growth is 58.9%.

Q: And the growth (OVCAR-8 ovarian)?
A: The growth was 36.1%.

Q: And the growth (OVCAR-5 ovarian)?
A: Its growth is 55.1%.

Q: What about the growth (SK-OV-3 ovarian) of the same compound?
A: Its growth is 52.3%.

Q: What about the growth (IGROV1 ovarian) of the same compound?
A: Its growth is 32.3%.

Q: And the growth (OVCAR-3 ovarian)?
A: The growth was 51%.

Q: And the growth (HS 578T breast)?
A: Its growth is 92.6%.

Q: And the growth (NCI/ADR-RES ovarian)?
A: Its growth is 93.7%.
